Compounds with a hit are over-represented: about 2.7% of the library has one in this group of screens.
Env fusion inh: inhibitors of HIV-1 Env-driven cell-cell fusion, primary screen, HeLa-JRFL effector, CEM21 target cells, luciferase. inhibition, % at 12.3 µM. actives 1.1% (n = 360,000);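 active means mean replicate inhibition score of at least 50 and every replicate individually at or above 50; inconclusive means only one of the two criteria met; inactive means mean below 50 and not all replicates reaching 50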;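 further: 0% = plate neutral controls and 100% = maraviroc near 300 nM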
INS-1E GSIS act: GLuc luminescence reporter in INS-1E cells, primary screen for activators of glucose-dependent secretion of insulin. INS-1E GLuc reporter insulin secretion, 2-3 h. activation, % at 16.6 µM. actives 0.61% (n = 370,000). AID 743287, 2014;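 active means lowest replicate activation of at least 40%, so every replicate reaches that level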;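 further: 0% = median of neutral control wells and 100% = median of IBMX positive control wells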
PAX8 reporter: inhibitors of PAX8-driven TPO luciferase reporter, primary screen, RMG-I cells, single concentration | SteadyGlo, 24 h | inhibition, % at 12.6 µM | actives 1.2% (n = 360,000);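 active means mean replicate inhibition at least 60% with every replicate also reaching 60%; inconclusive means only one of the two criteria is met; inactive means mean below 60% and not all replicates reaching 60%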;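 further: luciferase light reporting Pax8 driven TPO promoter activity; plate controls were median of neutral control wells for no effect and mitoxantrone controls for full effect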
EWS-Fli block: EWS/Fli-driven NR0B1 reporter inhibitors, primary screen, A673 cells, NR0B1 luciferase, luminescence, MLPCN library. viability-normalised. inhibition, % at 12.6 µM. actives 0.67% (n = 350,000);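 active means mean inhibition of at least 50% after viability correction, with every replicate also passing that limit; inconclusive means mean reaches 50% but only one of two replicates passes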;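 further: firefly luciferase signal divided by Alamar Blue viability fluorescence both relative to DMSO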
PGC1a acetyl inh: inhibitors of PGC1a acetylation signal, primary screen, cell-based, U2OS, AlphaScreen, inhibitor mode; AlphaScreen anti-acetyl-lysine; with virally co-expressed GCN5 acetyltransferase; inhibition, % at 15.6 µM; actives 0.17% (n = 350,000);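 active means every replicate shows inhibition of at least 40%; inconclusive means mean inhibition at least 40% but some replicate below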;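 further: 0% = neutral control wells and 100% = positive control wells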
F508del corr: F508del CFTR correction, initial screen, CFBE line, single point | CFBE cells, YFP halide quenching; stimulated with forskolin plus potentiator P3; % fluorescence drop versus neutral controls | actives 0.36% (n = 350,000) | activity (quench increase), % at 7.58 µM;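 active means mean added fluorescence quench of at least 8% versus neutral control, with both replicates also reaching 8%; inconclusive means only one of the mean or replicate conditions met; inactive means mean below 8% and not both replicates reaching 8%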;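 further: cells transiently co-express mutant CFTR-F508del with the halide-sensitive YFP; corrector assay measuring rescue of mutant channel to the surface after 24 h compound exposure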
The depositor's hits bear a star; ? = inconclusive; / = no result shown; [ ] = another dose, or the depositor's remark.

SMILES	Env fusion inh	INS-1E GSIS act	PAX8 reporter	EWS-Fli block	PGC1a acetyl inh	F508del corr
CCCNC(=O)C[C@H]1CC[C@@H]2[C@H](COc3ccc(NC(=O)c4cccs4)cc3C(=O)N2C)O1	/	0.6	-2.4	-15.4	-1.3	-0.8
Cc1ccc(-c2csc(NC(=O)C3CCN(S(=O)(=O)c4cccs4)CC3)n2)cc1	63.4*	-36.4	17.0	/	/	/
CN1C(=O)c2cc(NC(=O)C3CC3)ccc2OC[C@H]2O[C@@H](CC(=O)Nc3cccc(Cl)c3)CC[C@@H]21	/	0.7	-9.2	2.8	-4.1	0.8
O=C(N/N=C/c1ccc(Cl)c([N+](=O)[O-])c1)c1cc(-c2ccc3c4c(cccc24)CC3)n[nH]1	-35.0	5.3	96.8*	23.6	-6.9	-0.7
COc1ccc(C2c3ccc4ccccc4c3Oc3ncn(CCCO)c(=N)c32)cc1OC (stereo unspecified)	-3.1	20.6	5.2	7.7	/	15.0*
Cn1nnnc1Sc1ncnc2scc(-c3cccc(C(F)(F)F)c3)c12	-22.5	46.9	101.3*	12.4	-32.3	-9.2
COc1ccccc1-c1cnc2c(c1)C(=O)N([C@@H](C)CO)C[C@@H](C)[C@@H](CN(C)Cc1cccnc1)O2	-23.3[16.7 µM]	-8.2	/	1.6	-5.4	3.4
CCCCCCN(C(=O)CCCCCN1C(=O)NC(c2ccc(-c3ccccc3)cc2)C(C(=O)OCc2ccccc2)=C1C)C(C)C(=O)NCCCC (stereo unspecified)	?	-2.2	74.9*	23.2	/	-0.9
CCOc1ccc(-n2c(-c3ccccc3)c[n+]3c2CCCCC3)cc1	45.3	-38.7	86.0*	31.3	/	-0.9
COc1cccc(C(=O)c2ncc(C(F)(F)F)cc2Cl)c1	-22.7	-12.9	3.1	-8.5	/	-1.6
Cc1noc(C)c1S(=O)(=O)Nc1ccc2c(c1)CC(=O)N([C@@H](C)CO)C[C@H](C)[C@H](CN(C)S(=O)(=O)c1ccccc1)O2	15.4[16.7 µM]	7.7	16.2	-4.4	5.9	-0.7
COc1ccc(CN2C[C@H](C)[C@@H](OC)CN(C)C(=O)c3ccc(NC(=O)c4nc5ccccc5s4)cc3OC[C@H]2C)cc1	15.9[16.7 µM]	-34.7	59.8	18.2	-21.2	1.0
CCCCC1(Cc2ccc([N+](=O)[O-])cc2)C(=O)N(c2ccccc2)N(c2ccccc2)C1=O	132.8*	/	20.4	/	-21.2	/
C[C@@H]1CCCCO[C@H](CN(C)CC2CCCCC2)[C@H](C)CN([C@@H](C)CO)C(=O)c2cc(NC(=O)Nc3cccc4ccccc34)ccc2O1	9.4[16.7 µM]	-10.3	28.5	18.5	-14.3	-3.6
C[C@H](CO)N1C[C@H](C)[C@H](CN(C)S(=O)(=O)c2ccc(F)cc2)Oc2ccc(NS(=O)(=O)c3ccccc3)cc2CC1=O	85.6*[16.7 µM]	-3.3	-3.8	7.9	1.1	-0.2
O=S(=O)(NC(=S)c1ccccc1)c1ccccc1	-2.7	/	17.4	-6.0	/	-1.1
CCN(CC)C(=O)C1(P(=O)(c2ccccc2)c2ccccc2)CCC1	21.3	89.7*	15.8	10.1	6.4	-0.9
O=C(Nc1ccc(F)cc1)Nc1ccc2c(c1)[C@@H]1C[C@H](CC(=O)N3CCCCC3)O[C@@H](CO)[C@@H]1O2	74.9*[16.7 µM]	-6.3	2.0	5.9	-6.0	2.7
CC(C)NC(=O)N(C)C[C@H]1Oc2ncc(C#CC3CCCC3)cc2C(=O)N([C@@H](C)CO)C[C@@H]1C	-13.6[16.7 µM]	-6.0	2.4	0.4	13.4	4.2
C[C@H](CO)N1C[C@H](C)[C@H](CN(C)S(=O)(=O)c2ccc(Cl)cc2)Oc2ccc(NC(=O)Nc3ccc4c(c3)OCO4)cc2C1=O	110.7*[16.7 µM]	-18.3	/	4.9	-12.6	1.0
CC(C)NC(=O)NCC[C@@H]1CC[C@@H](NS(=O)(=O)c2ccccc2)[C@H](CO)O1	/	-6.2	/	-8.0	4.1	-0.5
C[C@H](CO)N1C[C@H](C)[C@@H](CN(C)S(=O)(=O)c2ccccc2)Oc2ccc(N(C)C)cc2CC1=O	-3.6[16.7 µM]	21.8	-1.5	/	4.7	-1.3
COCCCN=C1NN=C(c2cc(C)n(-c3ccccc3)c2C)CS1	-60.6	10.0	-9.7	-58.0	3.2	-5.0
O=C(C[C@H]1C=C[C@@H](NC(=O)Nc2ccc(F)cc2)[C@@H](CO)O1)NCCN1CCCC1	14.0[16.7 µM]	3.8	-2.0	-1.5	-2.2	-2.4
C#CCN(C[C@@H]1[C@@H](OC(=O)NC2CCCC2)[C@@H](OC(=O)NC2CCCC2)CN(C(=O)OC(C)C)N1C(=O)OC(C)C)S(=O)(=O)c1ccc(C)cc1	/	-12.6	79.2*	18.8	0.6	4.1
SMILES	Env fusion inh	INS-1E GSIS act	PAX8 reporter	EWS-Fli block	PGC1a acetyl inh	F508del corr
CSc1ncccc1C(=O)NCc1ccc(C)cc1	/	4.6	/	/	4.8	/
CCN(CC)CCNc1ccc(CO)c2oc3cc(Cl)ccc3c(=O)c12	-5.7	/	7.3	-3.4	7.1	9.0*
Brc1ccccc1CN1CCN(Cc2c[nH]c3ccccc23)CC1	26.5	-8.1	63.0*	45.2	/	-3.6
C=CCOc1c(Cl)cc(C(=S)N2CCCC2)cc1OCC	-36.9	-23.8	43.4	58.0*	-1.5	?
CC(C)NC(=O)Nc1ccc2c(c1)CC(=O)N(C)C[C@H](C)[C@H](CN(C)C(=O)NC(C)C)O2	/	-4.3	/	/	/	/
O=C(Nc1ccc(Cl)cc1)C1Cc2c(-c3ccccc3Oc3ccccc3)ccnc2O1 (stereo unspecified)	-14.1	-27.5	15.5	8.8	/	-1.8
COc1ccc(CN2[C@H](CO)[C@H]3c4ccccc4NC[C@H]32)cc1	/	8.1	95.7*	47.8	10.9	7.4
COc1ccc(NC(=O)c2nc(C)c(C3(C)CC(c4cccnc4)=NO3)s2)cc1 (stereo unspecified)	-309.4	0.6	26.0	67.7*	/	17.2*
CCNc1nc(NC(C)C)nc(N(C#N)C(C)C(=O)N(C)C)n1 (stereo unspecified)	/	/	/	/	-2.5	/
CCCCCCCCCCCCCCCC(O)C[N+](C)(C)CCO (stereo unspecified)	16.3	363.2*	/	6.1	/	1.4
Cc1cc(C)n2nc(NCc3cccc(Br)c3)nc2n1	105.7*	/	-10.1	/	/	/
CO[C@H]1CN(C)C(=O)c2ccc(NC(=O)Nc3cccc(Cl)c3)cc2OC[C@H](C)NC[C@@H]1C	13.1[16.7 µM]	-1.3	14.8	7.7	1.9	0.5
C[C@@H]1CN([C@H](C)CO)C(=O)CCCn2cc(nn2)CO[C@@H]1CN(C)C(=O)c1ccncc1	/	0.3	-0.5	10.4	4.9	4.2
N#Cc1ccc(-c2cccs2)nc1SCc1cccnc1	-130.4	5.9	49.7	54.4*	-39.4	9.0*

Source: PubChem BioAssay
